# PubChem BioAssay
# Several values for one entry are separate records, joined by “and”; a condition that tells them apart may be missing. Identical values can stand only once. For some assays here: Measured potencies and affinities stand elsewhere. This is one part of the list. Activity calls are given as the source filed them.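 Rule for the calls, unless noted: active = fitted half-maximal concentration within the tested range, moderate curve steepness, significant signal drop, and little compound fluorescence or bead-linkage interference; inactive = the rest.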
# Assays:
# [1] = target: Cell division control protein 42 homolog (Homo sapiens) (UniProt P60953); assay: inhibition of fluorescent GTP binding to constitutively active Cdc42 – biochemical, multiplex bead flow cytometry, Bodipy-FL-GTP, dose response (AID 1333;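 active = fitted half-maximal concentration within the tested dose range, moderate curve steepness, a statistically real signal drop, and little compound fluorescence or tag-binding interference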)
# [2] = target: Cell division control protein 42 homolog (Homo sapiens) (UniProt P60953); assay: inhibition of fluorescent GTP binding to wildtype Cdc42 – biochemical, multiplex bead flow cytometry, Bodipy-FL-GTP, dose response (AID 1334); conditions: bead-based flow cytometry, Bodipy-FL-GTP binding to GST-Cdc42; at 100 µM (top of the series) unless noted
# [3] = target: GTPase HRas (Homo sapiens) (UniProt P01112); assay: Ras wt fluorescent GTP loading blockade – biochemical, wildtype, multiplex bead flow cytometry, dose response (AID 1335;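 active = fitted half-maximal concentration within 10 nM to 100 µM, steepness 0.5 to 2, significant signal drop, low assay interference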); conditions: bead-based flow cytometry, Bodipy-GTP binding to GST-Ras; at 100 µM (top of the series) unless noted
# [4] = test system: Ras-related protein Rab-7a (dog), GTP binding; assay: blockers of fluorescent GTP binding to Rab7 – biochemical, wildtype, multiplex bead flow cytometry, dose response (AID 1336; call rule not given here)
# [5] = target: Ras-related C3 botulinum toxin substrate 1 (Homo sapiens) (UniProt P63000); assay: inhibition of wildtype Rac1 nucleotide loading – biochemical, multiplex bead flow cytometry, dose response (AID 1340;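 active = dose curve with midpoint inside tested range, moderate steepness, plateau gap beyond fit error, low compound glow and bead-link interference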); conditions: GST-Rac1 beads, Bodipy-FL-GTP binding; at 100 µM (top of the series) unless noted
# [6] = target: GTPase HRas (Homo sapiens) (UniProt P01112); assay: blockade of GTP loading onto mutant Ras – biochemical, activated mutant, multiplex bead flow cytometry, dose response (AID 1341;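 active = dose-response curve with midpoint inside the tested range, moderate steepness, significant amplitude and little compound fluorescence or bead-attachment interference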;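 note: GST-tagged constitutively activated Ras mutant immobilized on beads and multiplexed with other GTPases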)
# [7] = hit retest on RPL19A-GFP reporter strain – cell-based, S. cerevisiae, flow cytometry, cherry picks, mother/daughter gates, confirmation (AID 2270;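 active = GFP response below 50% of the DMSO control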); conditions: 3 h, at 10 µM, stronger effect = lower value, 100 = same GFP as DMSO wells
# [8] = yeast TOR pathway reporter LAP4-GFP change – cell-based, cherry picks, flow cytometry, mother/daughter gates, confirmation (AID 2271;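 active = GFP response above 150% of the DMSO control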;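 note: ratio of sample to DMSO plate mean so 100% equals DMSO level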); conditions: S. cerevisiae LAP4-GFP strain, 3 h, at 10 µM, stronger effect = higher value, 100 means same as DMSO control
# [9] = TOR pathway reporter MEP2-GFP, retest of hits – S. cerevisiae, flow cytometry GFP, cherry picks, confirmation (AID 2272;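 active = GFP response above 150% of the DMSO control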;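 note: ratio of well signal to plate DMSO mean so 100% equals DMSO level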); conditions: S. cerevisiae MEP2-GFP strain, 3 h, at 10 µM, stronger effect = higher value
# [10] = yeast AGP1-GFP fluorescence change, single-dose – cell-based, flow cytometry, S. cerevisiae, cherry picks, confirmation (AID 2273;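 active = GFP response above 150% of the DMSO level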;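 note: median GFP channel fluorescence over the whole cell population gate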); conditions: S. cerevisiae AGP1-GFP strain, 3 h, at 10 µM
# [11] = TOR pathway CIT2 reporter hit retest – S. cerevisiae, GFP fusion, cherry picks, mother/daughter gates, confirmation (AID 2274;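 active = GFP response above 150% of the DMSO level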); conditions: S. cerevisiae CIT2-GFP strain, flow cytometry, 3 h, at 10 µM, stronger effect = higher value
# [12] = yeast TOR reporter LAP4-GFP level changes – cell-based, second cherry pick, flow cytometry, confirmation (AID 2621;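 active = GFP signal as percent of the solvent control above about 150%, meaning raised reporter expression, limit read from the data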;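 note: ratio of well median GFP fluorescence to plate DMSO mean so 100% = DMSO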); conditions: S. cerevisiae LAP4-GFP strain, 3 h, at 10 µM, stronger effect = higher value
# [13] = TOR pathway reporter MEP2-GFP, hit retest – S. cerevisiae, flow cytometry GFP, second cherry picks, confirmation (AID 2622;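 active = GFP signal above 150% of the solvent control wells, that is a rise of more than half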;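 note: median channel GFP fluorescence of all gated yeast cells per well; ratio of median GFP to plate DMSO average so 100% = DMSO level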); conditions: S. cerevisiae MEP2-GFP strain, 3 h, at 10 µM, stronger effect = higher value
# [14] = retest of hits on RPL19A-GFP strain – cell-based, S. cerevisiae, flow cytometry, second cherry pick, confirmation (AID 2623;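 active = under 65% GFP response relative to DMSO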;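 note: median GFP channel fluorescence per well over the all cells gate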); conditions: 3 h, at 10 µM, stronger effect = lower value, 100% means same as DMSO wells
# [15] = yeast TOR pathway CIT2-GFP reporter modulation – flow cytometry, second cherry pick, single plex, confirmation (AID 2624;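 active = GFP response vs DMSO above about 150%, limit read from the data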;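 note: median green fluorescence per well over all gated yeast cells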); conditions: S. cerevisiae CIT2-GFP strain, 3 h, at 10 µM, stronger effect = higher value, DMSO control wells read 100%
# [16] = yeast AGP1-GFP fluorescence change, single-dose confirmation – cell-based, flow cytometry, S. cerevisiae, cherry pick set 2 (AID 2643;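 active = over 150 percent of DMSO response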;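 note: median GFP channel fluorescence over all cells without mother daughter split; sample median GFP divided by mean DMSO control so 100% equals DMSO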); conditions: S. cerevisiae AGP1-GFP strain, 3 h, at 10 µM, stronger effect = higher value
# [17] = green-channel fluorescence artefact in S. cerevisiae – s288c strain, artefact control for yeast TOR pathway GFP screen, dose response (AID 2757;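 active = fluorescence span over the dose series, or activity score, above about 33, limit read from the data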;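 note: thousands of bead-calibrated equivalent soluble fluorophore molecules from median cell fluorescence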); conditions: 520 nm autofluorescence, flow cytometry, 3 h, at 33 µM, stronger effect = higher value, zero means same as solvent-only cells
# [18] = measured here: daughter cell gate
# [19] = measured here: mother cell gate
# Sequence of Cell division control protein 42 homolog (Homo sapiens) (P60953 whole entry, looked up): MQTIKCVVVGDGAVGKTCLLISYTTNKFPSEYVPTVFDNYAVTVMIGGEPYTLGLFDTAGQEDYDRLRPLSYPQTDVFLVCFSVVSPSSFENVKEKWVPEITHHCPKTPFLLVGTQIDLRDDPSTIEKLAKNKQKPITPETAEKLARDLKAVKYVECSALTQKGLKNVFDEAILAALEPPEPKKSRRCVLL
# Sequence of GTPase HRas (Homo sapiens) (P01112 whole entry, looked up): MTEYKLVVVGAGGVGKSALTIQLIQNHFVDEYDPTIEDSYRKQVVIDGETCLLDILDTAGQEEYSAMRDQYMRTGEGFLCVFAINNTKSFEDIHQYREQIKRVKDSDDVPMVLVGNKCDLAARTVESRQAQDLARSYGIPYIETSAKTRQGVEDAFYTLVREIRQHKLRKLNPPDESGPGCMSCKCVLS
compound,measurement,setting,value
Cc1cccc(CSCc2ccc(C(=O)O)o2)c1,outcome,[1],inactive
same,"fluorescence, percent of control (lower = inhibition)",[2],58.1%
same,"GTP binding, percent of control",[3],86.9%
same,outcome,[4],inactive
same,"GTP binding signal, raw median fluorescence (lower = inhibition) (MCF (arbitrary fluorescence units))",[5],28.5
same,outcome,[6],inactive
COc1ccc(C2=Nn3c(nnc3-c3ccccc3)SC2)cc1OC,outcome,[1],inactive
same,"fluorescence, percent of control (lower = inhibition)",[2],37.5%
same,"GTP binding, percent of control",[3],86%
same,outcome,[4],inactive
same,"GTP binding signal, raw median fluorescence (lower = inhibition) (MCF (arbitrary fluorescence units))",[5],214
same,outcome,[6],inactive
O=C(/C=C/c1ccccc1)NC(NC(=S)Nc1ccc(C(=O)O)cc1)C(Cl)(Cl)Cl (centres undefined),outcome,[1],inactive
same,"fluorescence, percent of control (lower = inhibition)",[2],35.2%
same,"GTP binding, percent of control",[3],78.3%
same,outcome,[4],inactive
same,"GTP binding signal, raw median fluorescence (lower = inhibition) (MCF (arbitrary fluorescence units))",[5],178
same,outcome,[6],inactive
Cc1ccc(C2C(C#N)C(C#N)N3CCCN23)cc1 (centres undefined),outcome,[1],inactive
same,"fluorescence, percent of control (lower = inhibition)",[2],99.2%
same,"GTP binding, percent of control",[3],156%
same,outcome,[4],inactive
same,"GTP binding signal, raw median fluorescence (lower = inhibition) (MCF (arbitrary fluorescence units))",[5],200
same,outcome,[6],inactive
COc1cccc2c1c(C(=O)O)cn2CCOc1ccccc1C,outcome,[1],inactive
same,"fluorescence, percent of control (lower = inhibition)",[2],58.5%
same,"GTP binding, percent of control",[3],212%
same,outcome,[4],inactive
same,"GTP binding signal, raw median fluorescence (lower = inhibition) (MCF (arbitrary fluorescence units))",[5],55.1
same,outcome,[6],inactive
CCN1/C(=C/C=C/c2oc3ccc4ccccc4c3[n+]2CC)Oc2ccc3ccccc3c21,outcome,[1],inactive
same,"fluorescence, percent of control (lower = inhibition)",[2],59.4%
same,"GTP binding, percent of control",[3],108%
same,outcome,[4],inactive
same,"GTP binding signal, raw median fluorescence (lower = inhibition) (MCF (arbitrary fluorescence units))",[5],275
same,outcome,[6],inactive
Cc1ccc2cc3cc(C(=O)N4CCN(Cc5ccccc5)CC4)sc3nc2c1,outcome,[1],inactive
same,"fluorescence, percent of control (lower = inhibition)",[2],87.8%
same,"GTP binding, percent of control",[3],156%
same,outcome,[4],inactive
same,"GTP binding signal, raw median fluorescence (lower = inhibition) (MCF (arbitrary fluorescence units))",[5],188
same,outcome,[6],inactive
COc1cccc2c(SCC(=O)N/N=C/c3ccc(O)cc3O)cc(C)nc12,outcome,[1],inactive
same,"fluorescence, percent of control (lower = inhibition)",[2],29.6%
same,"GTP binding, percent of control",[3],62.9%
same,outcome,[4],inactive
same,"GTP binding signal, raw median fluorescence (lower = inhibition) (MCF (arbitrary fluorescence units))",[5],110
same,outcome,[6],inactive
CC(C)(C)C(=O)c1sc2nc(-c3cccs3)cc(C(F)(F)F)c2c1N,outcome,[1],inactive
same,"fluorescence, percent of control (lower = inhibition)",[2],86.4%
same,"GTP binding, percent of control",[3],182%
same,outcome,[4],inactive
same,"GTP binding signal, raw median fluorescence (lower = inhibition) (MCF (arbitrary fluorescence units))",[5],194
same,outcome,[6],inactive
COc1nc(Nc2ccc(O)cc2)nc(OC(C(F)(F)F)C(F)(F)F)n1,outcome,[1],inactive
same,"fluorescence, percent of control (lower = inhibition)",[2],101%
same,"GTP binding, percent of control",[3],161%
same,outcome,[4],inactive
same,"GTP binding signal, raw median fluorescence (lower = inhibition) (MCF (arbitrary fluorescence units))",[5],172
same,outcome,[6],inactive
O=C(C#Cc1ccccc1)c1cccc([N+](=O)[O-])c1,outcome,[1],inactive
same,"fluorescence, percent of control (lower = inhibition)",[2],50.9% and 49.2%
same,"GTP binding, percent of control",[3],170% and 92.3%
same,outcome,[4],inactive
same,"GTP binding signal, raw median fluorescence (lower = inhibition) (MCF (arbitrary fluorescence units))",[5],92.8
same,outcome,[6],inactive
same,GFP response vs DMSO,[7],92.5% (inactive)
same,GFP response vs DMSO,[7]; [18],95.9%
same,GFP response vs DMSO,[7]; [19],85.9%
same,GFP response relative to DMSO,[8],182% (active)
same,GFP response relative to DMSO,[8]; measured here: daughter cell gate response,166%
same,GFP response relative to DMSO,[8]; measured here: mother cell gate response,183%
same,GFP response vs DMSO,[9],121% (inactive)
same,"GFP response, % of DMSO",[10],112% (inactive)
same,"GFP response, % of DMSO",[11],105% (inactive)
same,"GFP response, % of DMSO",[11]; [18],110%
same,"GFP response, % of DMSO",[11]; [19],97.3%
COc1ccc(/C=C/C(=O)c2cc(Br)ccc(=O)c2O)cc1,outcome,[1],inactive
same,"fluorescence, percent of control (lower = inhibition)",[2],28.6%
same,"GTP binding, percent of control",[3],73%
same,outcome,[4],inactive
same,"GTP binding signal, raw median fluorescence (lower = inhibition) (MCF (arbitrary fluorescence units))",[5],226
same,outcome,[6],inactive
same,GFP response vs DMSO,[12],169% (active)
same,GFP response vs DMSO,[13],185% (active)
same,GFP response vs DMSO,[14],77.3% (inactive)
same,GFP response vs DMSO,[15],191% (active)
same,percent response vs DMSO,[16],80% (inactive)
same,fluorescence change (kMESF span),[17],68.2 (active)
